HCV inh: inhibitors of hepatitis C virus infection; Potency, µM (highest dose often 41.8 µM), inactives show at the highest dose activity change, negative = inhibition, actives largely listed as inhibitors; 340,000 tested, 3.4% active; AID 651820; Huh7.5.1 HCVcc-Cre infection, luciferase reporter, 44 h; active means well fitted inhibition curve with a large enough effect; inconclusive means small, poorly fitted or top-dose-only effect, or another doubt; inactive means no such curve, though single readings can be large or run the other way; further: potency means the concentration at half of the fitted maximal effect; on the % scale 0 is the no-effect control and ±100 the full control effect
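1,000 cells/well; 4 h culture; + compound; + HCVcc-Cre (~0.5 moi); 44 h; luciferase substrate, RT 15 min; read 15 sec.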
MARV entry inh: blocks Marburg virus binding to or entry into cells | Marburg virus pseudotyped entry inhibition, cell reporter | Potency, µM (series often up to 37.8 µM), for the others: top-dose activity change, negative = inhibition, usual class: inhibitors | 300,000 tested, 1.8% active | AID 540276; calls by dose curve; tested in HEK293 cells; further: potency means the concentration at half of the fitted maximal effect; on the % scale 0 is the no-effect control and ±100 the full control effect
Shiga toxin inh: inhibitors of Shiga toxin in Vero cells; Vero cells, Shiga toxin protein synthesis inhibition reporter; inhibition, % at 38.7 µM; 290,000 tested, 9.2% active; AID 2315; in the data active means inhibition mostly above about 28%, no sharp cut-off; inactive means mostly below about 43%; further: 0% is about no effect
LASV entry inh: inhibitors of Lassa virus binding or cell entry | Lassa virus pseudotype entry inhibition, cell reporter | Potency, µM (series often up to 37.9 µM), for inactives: top-dose activity change, negative = inhibition, actives largely listed as inhibitors | 300,000 tested, 1.2% active | AID 540256; calls by dose curve; tested in HEK293 cells; further: potency means the concentration at half of the fitted maximal effect; on the % scale 0 is the no-effect control and ±100 the full control effect; nearly all actives have a fitted effect of over 50% in size
Cycloheximide cs: counter-screen hit for Shiga toxin inhibitors, cycloheximide | max response, % | cell reporter, cycloheximide protein synthesis inhibition counterscreen | 300,000 tested, 12% active | AID 2314; in the data active means max response mostly above about 13%, no sharp cut-off; inactive means mostly below about 14%; further: read at 38.3 µM for the half of the compounds with a filed dose; 0% is about no effect
FMDV inh: blocks foot and mouth disease virus; Potency, µM (highest dose often 57.9 µM), inactives show top-dose activity change, negative = inhibition, most hits filed as inhibitors; 410,000 tested, 1.2% active; FMDV antiviral cell-based qHTS; AID 1159524; calls by dose curve; tested in HEK293T cells; further: read-out not given here; potency means the concentration at half of the fitted maximal effect; on the % scale 0 is the no-effect control and ±100 the full control effect; nearly all actives have a fitted effect of over 45% in size
* hit, by the source's call; ? = inconclusive; . = no result given; ! = not confirmed by another sample; [ ] = remark or other dose. Compounds with a hit are over-represented: about 13% of the library has one in this group of screens.

SMILES	HCV inh	MARV entry inh	Shiga toxin inh	LASV entry inh	Cycloheximide cs	FMDV inh
CN(C(=O)CSc1nnc2[nH]c(=O)cc(-c3ccccc3)n12)c1ccccc1	.	.	.	-1%[46.1 µM]	.	28%
CN(C)c1ccc(CC2C(=O)Nc3ccccc32)cc1 (stereo unspecified)	5%	25%[46.1 µM]	50*	-9%	22*	50%
Cc1ccc(S(=O)(=O)N2CCN(C(=O)CC(C)C)CC2)cc1	9%	15%[46.1 µM]	81*	?	32*	-1%
Cc1ccc(-c2nc(N)sc2C)cc1	-6%	.	33*	.	15*	33%
Cn1nc(C(=O)Nc2sc3c(c2C#N)CCCC3)ccc1=O	18%	19%[14.2 µM]	67	-3%	27*	13%
Cc1ccc(OCc2cc(C(=O)NC3CCCCC3)no2)cn1	?	.	-6	.	8	?
O=C(N/N=C/c1c(Cl)cccc1Cl)c1n[nH]c2c1CCCC2	?	-43%	132*	?	94*	73%
Cc1ccc(C)c(NC(=O)c2cc(S(=O)(=O)N3CCc4ccccc4C3)ccc2F)c1	.	.	.	4%[46.1 µM]	.	-15%
COc1cc(SC)ccc1C(=O)Nc1c(C)cccc1C	-19%	?	15	14%	13*	11%
COc1ccc(NC(=O)CSc2ccc(-c3cccnc3)nn2)cc1	-6%	13%	-6	-24%	-3	-5%
CC(=O)N1CCc2cc(S(=O)(=O)CCC(=O)NCc3ccc(F)cc3)ccc21	-26%	.	2	.	-4	-23%
Cc1cc(C)c2nc(N(Cc3cccnc3)C(=O)Cc3ccccc3)sc2c1	.	.	.	23%[46.1 µM]	.	18%
O=C(N/N=C/CCc1ccccc1)c1ccccc1	20%	4%	53*	?	37*	34%
O=C(OCc1nc2ccccc2s1)c1ccccc1O	?	20%[46.1 µM]	58*	4%	67*	26%
CCOC(=O)C1CCN(c2cc3c(cc2NC(=O)c2ccccc2F)n(C)c(=O)n3C)CC1	11µM*	-13%[46.1 µM]	1	-12%[46.1 µM]	0	-20%
Cc1nc(-n2ncc(C#N)c2N)c2c3c(sc2n1)CCC3	?	-14%	-13	-11%	-2	-8%
C/C(=N/Oc1nc(C)cc(C)n1)c1ccc(F)cc1	16%	20%	41	?	21*	56%
Cc1ccc(CSc2nnc(-c3cccnc3)o2)cc1	?	?	-1	2%	12	11%
Cc1ccc(Cl)cc1NC(=O)C1CC(=O)N(C(C)C)C1 (stereo unspecified)	11%	16%	.	7%	-4	-6%
O=C(NC1CCCCCC1)c1ccc(CN2CCOCC2)cc1	2%	?	96*	-5%	41*	34%
CC1CC(=S)Nc2ccccc2N1C(=O)Nc1ccccc1 (stereo unspecified)	20%	-20%	15	?	9	26%
Cn1c(O)c(/C=C2\C=Nc3ccccc32)c(=O)n(C)c1=O	-6%	.	10	.	-4	-8%
O=C(NC1CCN(Cc2ccccc2)CC1)c1cccc(S(=O)(=O)Nc2cc(C(F)(F)F)ccc2Cl)c1	15%	-30%	-10	?	-6	-28%
Cc1cc(C)nc(N/N=C/c2ccccc2OCc2ccc([N+](=O)[O-])cc2)n1	-22%	?	59*	16%	13	-15%
COC(=O)CC=C[C@@H](C)[C@H](NC(=O)OCC(Cl)(Cl)Cl)c1cccc(OC)c1	.	-8%[14.2 µM]	.	.	.	.
SMILES	HCV inh	MARV entry inh	Shiga toxin inh	LASV entry inh	Cycloheximide cs	FMDV inh
CN1C(=O)[C@H]2[C@@H](c3ccc(C(F)(F)F)cc3)N[C@]3(CCCN(CC4CCCCC4)C3=O)[C@H]2C1=O	.	.	.	.	.	0%
CCOc1ccc(-c2cc(C(=O)N/N=C/c3cccnc3)c3ccccc3n2)cc1	-25%	?	62*	?	26*	-11%
Cc1ccc([N+](=O)[O-])cc1NC(=O)Nc1onc(C)c1C	-14%	.	-3	.	-2	-28%
CCCCCCCC(=O)C(C)C(=O)N(C)[C@H](Cc1ccc(OC)cc1)C(=O)N(C)[C@H](C(N)=O)C(C)C (stereo partly specified)	0.56µM*	.	.	.	.	0%
CCCCN(CCCC)CC(O)Cn1cc(/C=C/C(=O)c2ccccc2)c2ccccc21 (stereo unspecified)	.	?	.	?	.	-15%
Cc1ccc(-c2cc(C(=O)N/N=C/c3ccco3)n[nH]2)s1	3%	-3%	10	-2%	23*	17%
c1ccc2c(-c3csc(-c4ccncc4)n3)c[nH]c2c1	?	.	96*	.	45*	26%
CN(CC(=O)Nc1ccccc1Cl)C(=O)c1cccc(S(=O)(=O)N2CCN(c3ccc(F)cc3)CC2)c1	5.6µM*	.	139*	.	58*	-16%
CCC(C)Sc1cccc(-c2nc3ccc(C)cn3c2NCc2ccccc2)c1 (stereo unspecified)	4%	.	.	.	.	32µM*!
Cc1ccc(C)c(NC(=O)CSc2nnc(-c3ccccc3C)o2)c1	0%	21%	8	8%	-5	4%
CC(C)(C)C(=O)Nc1ccccc1C(=O)OCC(=O)c1ccc2c(c1)OCCO2	?	?	78*	?	69*	?
CCCCCCSc1nsc(NC(C)=O)n1	-9%	6%	59*	17%	30*	38%
Cn1c(SCC(=O)c2ccc(F)cc2)nnc1-c1cnccn1	6%	?	44	5%	32	52%
N/C(=N\OC(=O)CSc1ccccc1)c1ccccn1	13%	.	99*	.	79*	14%
COC(=O)c1cccc(NC(=O)C2COc3ccccc3O2)c1 (stereo unspecified)	?	2%	66*	-4%	33*	44%
Cc1ccc(N2C(=O)c3ccccc3C2Nc2cccnc2)nc1 (stereo unspecified)	-11%	0%	46	3%	36*	3%
O=C(CCn1c(=O)c2cccn2c2cccnc21)N1CCN(c2cccc(Cl)c2)CC1	11µM*	?	-2	?	-4	?
Cc1nc2sccn2c(=O)c1Cl	-8%	25%	-6	-9%	-2	.
CCN(CC)C(=O)c1sc2c(c1C)c(=O)n(Cc1ccccc1)c(=O)n2Cc1c(C)cc(C)cc1C	.	.	.	?	.	0%
N/C(=N\OC(=O)Nc1ccccc1)c1ncc(C(F)(F)F)cc1Cl	0%	?	53*	10%	20*	51%
Cn1c(=O)n(C)c2cc(CNC(=O)[C@H]3O[C@@H](n4ccc(=O)[nH]c4=O)[C@H](O)[C@@H]3O)ccc21	.	.	.	.	.	51%
Cc1ccc(S(=O)(=O)N2CCC(C(=O)N3CCC3)CC2)cc1	-2%	3%[46.1 µM]	67*	-1%[46.1 µM]	45*	-16%
O=C(NCc1ccc(F)cc1)Nc1cccc([N+](=O)[O-])c1	?	.	27	.	15	7%
CCOC(=O)c1c(NC(=O)C2CCCCC2)sc2c1CCN(C(C)C)C2	7.9µM*	.	10	.	-5	0%
